Experimental data from PubChem BioAssay (Tox21).
Inconclusive results are not listed. Activity calls are given as the source filed them. Unless noted, the call rests on the fitted dose curve; in most records, active means well fitted curve in the direction sought with a large enough effect in the repeat runs; inconclusive means weak or mixed curves; inactive means no such curve, though single readings can be large; an effect the other way counts as inactive or inconclusive.

Key:
[1] = qHTS assay to identify small molecule agonists of the estrogen receptor alpha (ER-alpha) signaling pathway in the presence of an antagonist - cell viability counter screen (AID 1259386);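 further: series mostly up to about 92 µM; cells exposed to compounds for 22 h at 37 °C before the viability read; nearly all actives have a fitted effect of over 30% in size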
Procedure, shortened: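 Cells are starved of estrogens for 5 days in charcoal-stripped serum, seeded for 24hr and co-treated with ICI-182,780 (10.0nM final) and test compounds. After 22hr at 37C, viability is read as CellTiter-Fluor fluorescence.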

[2] = molecular target: Progesterone receptor (Homo sapiens) (UniProt P06401); experiment: qHTS assay to identify small molecule agonists of the progesterone receptor (PR) signaling pathway (AID 1346784; calls by dose curve; further: nearly all actives have a fitted effect of over 30% in size)
Procedure, shortened: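 Seed PR-UAS-bla HEK 293T cells (2% charcoal-stripped FBS), incubate 6 hr at 37C; add compounds in DMSO, 16 hr at 37C; add LiveBLAzer B/G substrate, 2 hr RT; read fluorescence intensity.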

[3] = molecular target: Progesterone receptor (Homo sapiens) (UniProt P06401); experiment: qHTS assay to identify small molecule antagonists of the progesterone receptor (PR) signaling pathway (AID 1346795; active means well fitted inhibition curve with a large enough effect in the signal ratio in the repeat runs, not every such curve was filed as active; the % refers to the signal ratio)
Procedure, shortened: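 Screening used a GripTite HEK293T line with PR-responsive UAS-beta-lactamase. Cells were challenged with compound in the presence of 1 nM R5020 final for 16 hr at 37C; B/G FRET substrate, 2 hr room temperature, fluorescence.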

[4] = qHTS assay to identify small molecule antagonists of the progesterone receptor (PR) signaling pathway - cell viability counter screen (AID 1346798); further: series mostly up to about 92 µM; nearly all actives have a fitted effect of over 50% in size
Procedure, shortened: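 Measures cytotoxicity in parallel with the PR antagonist reporter read: HEK293T PR-UAS-bla cells get compound and R5020 for 16 hr, and remaining viable cells are quantified by CellTiter-Glo luminescence.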

[5] = qHTS assay to identify small molecule antagonists of the TGF-beta/Smad signaling pathway - cell viability counter screen (AID 1346824); further: nearly all actives have a fitted effect of over 50% in size
Procedure, shortened: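 SBE-bla HEK 293T cells, incubated overnight, then compound plus 0.25 ng/mL TGF-beta1 (stock added) for 5 hr at 37 C. Viability was read in the same wells by CellTiter-Glo luminescence after 30 min at room temperature.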

[6] = qHTS assay to identify small molecule agonists of the TGF-beta/Smad signaling pathway - cell viability counter screen (AID 1346829); further: top concentration of the series differs between compounds; nearly all actives have a fitted effect of over 45% in size
Procedure, shortened: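 In parallel with the Smad reporter read, viability of HEK 293T cells stably carrying SBE-bla is quantified by ATP luminescence following 5 hr compound treatment.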

[7] = qHTS assay to identify small molecule agonists of the TGF-beta/Smad signaling pathway (AID 1346859; active means well fitted activation curve with a large enough effect in the signal ratio in the repeat runs, not every such curve was filed as active; the % refers to the signal ratio; further: series mostly up to about 77 µM)
Procedure, shortened: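 Beta-lactamase reporter activity downstream of Smad binding elements was measured in stably transfected HEK 293T cells; compounds were incubated for 5 hr, substrate for 2 hr at room temperature.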

[8] = Caspase-3/7 induction in HepG2 cells by small molecules, qHTS assay (AID 1346978); further: nearly all actives have a fitted effect of over 15% in size
Procedure, shortened: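 Wild-type HepG2 cells, 2,000/well, settled 5 hr at 37 C and 5% CO2, then compound-treated for 17 hr; caspase-3/7 activity read by luminescent Caspase-Glo 3/7 after 30 min at room temperature.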

[9] = Caspase-3/7 induction in CHO-K1 cells by small molecules, qHTS cell viability counter screen (AID 1346979); further: nearly all actives have a fitted effect of over 35% in size; further: potency means the concentration at half of the fitted maximal effect
Procedure, shortened: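 Multiplexed with Caspase-Glo 3/7 in CHO-K1 cells, this counter screen added CellTiter-Fluor after 16hr of compound exposure and recorded fluorescence 1hr later.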

[10] = Caspase-3/7 induction in CHO-K1 cells by small molecules, qHTS assay (AID 1346980); further: nearly all actives have a fitted effect of over 15% in size
Procedure, shortened: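 Wild-type CHO-K1 cells exposed to compounds for 17hr at 37 C, 5% CO2. Caspase-3/7 activity then measured by Caspase-Glo 3/7 luminescence after 30min at room temperature.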

[11] = Caspase-3/7 induction in HepG2 cells by small molecules, qHTS cell viability counter screen (AID 1346981); further: series mostly up to about 92 µM; nearly all actives have a fitted effect of over 30% in size
Procedure, shortened: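 Steps: seed 2,000 HepG2 cells per well; incubate 5 hr at 37 C; pin-add compounds in DMSO; incubate 16 hr; add CellTiter-Fluor; after 1 hr at 37 C and 5% CO2, read fluorescence.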

[12] = molecular target: Nuclear receptor subfamily 1 group I member 2 (Homo sapiens) (UniProt O75469); experiment: Human pregnane X receptor (PXR) small molecule agonists, qHTS assay (AID 1346982); further: nearly all actives have a fitted effect of over 35% in size
Procedure, shortened: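 Agonist mode qHTS: PXR-Luc HepG2 cells plated 5 hr before DMSO-dissolved compounds were pinned in, cultured 24 hr at 37 C, 5% CO2; ONE-Glo luminescence readout.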

[13] = molecular target: Acetylcholinesterase (Homo sapiens) (UniProt P22303); experiment: Acetylcholinesterase (AChE) small molecule antagonists: colormetric cell-based qHTS assay (AID 1347395; calls by dose curve; further: nearly all actives have a fitted effect of over 30% in size; further: potency means the concentration at half of the fitted maximal effect)
Procedure, shortened: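 In this cell-based qHTS, attached SH-SY5Y cells were treated with test chemicals for 30 min, after which acetylthiocholine hydrolysis was followed by DTNB colour development over 90 min at 37 C.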

[14] = molecular target: Thyrotropin-releasing hormone receptor (Homo sapiens) (UniProt P34981); experiment: qHTS assay to identify small molecule antagonists of the thyrotropin-releasing hormone receptor (TRHR) signaling pathway (AID 1346877; active means well fitted inhibition curve with a large enough effect in the repeat runs, not every such curve was filed as active; further: series mostly up to about 51 µM)
Procedure, shortened: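 Cells (TRHR-HEK293) are plated and kept 18 h at 37 °C/5% CO2. A calcium-sensitive dye is added for 2 h, compound follows for 5 min at room temperature, and TRH is then given at 1 nM final.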

[15] = molecular target: Thyrotropin-releasing hormone receptor (Homo sapiens) (UniProt P34981); experiment: qHTS assay to identify small molecule agonists of the thyrotropin-releasing hormone receptor (TRHR) signaling pathway (AID 1346891; calls by dose curve;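 further: HEK293 cells expressing TRHR with calcium dye readout; series mostly up to about 58 µM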)
Procedure, shortened: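 Overnight-plated (18 h, 37 °C, 5% CO2) TRHR-Hek293 cells; 2 h calcium dye at 37 °C; compound in DMSO; 3-min kinetic fluorescence read.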

[16] = Human pregnane X receptor (PXR) small molecule agonists, qHTS cell viability counter screen (AID 1346977); further: nearly all actives have a fitted effect of over 50% in size
Procedure, shortened: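 After a 5hr pre-incubation, PXR-Luc HepG2 cells received compounds plus positive control in DMSO and were kept 24hr at 37C. Cell viability was quantified by fluorescence from CellTiter-Fluor added for the final hour.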

[17] = molecular target: Nuclear receptor subfamily 1 group I member 2 (Homo sapiens) (UniProt O75469); experiment: CYP3A4 induction through human pregnane X receptor (PXR) by small molecules, qHTS assay (AID 1346984); further: nearly all actives have a fitted effect of over 40% in size
Procedure, shortened: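 Steps: seed DPX-2 cells, 5 hr at 37C; pin-transfer compounds; 24 hr at 37C; add Luciferin-IPA (3uM final), 3 hr at 37C; add One-Glo, 30 min RT; read luminescence.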

[18] = molecular target: Nuclear receptor subfamily 1 group I member 2 (Homo sapiens) (UniProt O75469); experiment: Human pregnane X receptor (PXR) activation by small molecules, qHTS assay (AID 1346985); further: nearly all actives have a fitted effect of over 40% in size
Procedure, shortened: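 DPX-2 cells (HepG2 co-transfected with a PXR response element and a CYP3A4-promoter luciferase construct) were seeded at 2,000 per well, rested 5 hr at 37C, then exposed to DMSO-dissolved compounds for 24 hr. Activation was read as luciferase luminescence.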

[19] = qHTS assay to identify small molecule agonists of the progesterone receptor (PR) signaling pathway - cell viability counter screen (AID 1346799; calls by dose curve; further: nearly all actives have a fitted effect of over 45% in size)
Procedure, shortened: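 Using the same plates as the PR reporter screen, HEK293T PR-UAS-bla cells received compounds for 16 hr at 37C and were then lysed with CellTiter-Glo; luminescence was read 30 min later at room temperature.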
On the % scale 0 is the no-effect control and ±100 the full control effect.

Sequence of Acetylcholinesterase (Homo sapiens) (P22303 whole entry, looked up): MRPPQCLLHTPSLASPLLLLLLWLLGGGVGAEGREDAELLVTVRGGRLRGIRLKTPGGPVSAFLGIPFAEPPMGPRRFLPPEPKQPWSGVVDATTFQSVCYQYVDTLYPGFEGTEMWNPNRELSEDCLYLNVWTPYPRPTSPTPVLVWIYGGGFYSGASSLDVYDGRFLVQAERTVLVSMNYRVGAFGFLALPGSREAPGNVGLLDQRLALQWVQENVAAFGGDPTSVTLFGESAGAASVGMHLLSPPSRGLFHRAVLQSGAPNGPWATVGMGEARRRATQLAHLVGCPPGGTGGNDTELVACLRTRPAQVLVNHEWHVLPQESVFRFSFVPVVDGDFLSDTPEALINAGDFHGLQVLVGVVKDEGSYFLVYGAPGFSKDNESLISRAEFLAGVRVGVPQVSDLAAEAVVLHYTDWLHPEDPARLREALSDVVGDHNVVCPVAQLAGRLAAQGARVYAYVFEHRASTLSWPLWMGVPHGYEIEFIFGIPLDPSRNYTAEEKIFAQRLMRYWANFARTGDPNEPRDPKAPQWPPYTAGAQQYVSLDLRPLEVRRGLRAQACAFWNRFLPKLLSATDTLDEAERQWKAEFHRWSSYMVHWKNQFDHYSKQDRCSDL
Sequence of Progesterone receptor (Homo sapiens) (P06401 whole entry, looked up): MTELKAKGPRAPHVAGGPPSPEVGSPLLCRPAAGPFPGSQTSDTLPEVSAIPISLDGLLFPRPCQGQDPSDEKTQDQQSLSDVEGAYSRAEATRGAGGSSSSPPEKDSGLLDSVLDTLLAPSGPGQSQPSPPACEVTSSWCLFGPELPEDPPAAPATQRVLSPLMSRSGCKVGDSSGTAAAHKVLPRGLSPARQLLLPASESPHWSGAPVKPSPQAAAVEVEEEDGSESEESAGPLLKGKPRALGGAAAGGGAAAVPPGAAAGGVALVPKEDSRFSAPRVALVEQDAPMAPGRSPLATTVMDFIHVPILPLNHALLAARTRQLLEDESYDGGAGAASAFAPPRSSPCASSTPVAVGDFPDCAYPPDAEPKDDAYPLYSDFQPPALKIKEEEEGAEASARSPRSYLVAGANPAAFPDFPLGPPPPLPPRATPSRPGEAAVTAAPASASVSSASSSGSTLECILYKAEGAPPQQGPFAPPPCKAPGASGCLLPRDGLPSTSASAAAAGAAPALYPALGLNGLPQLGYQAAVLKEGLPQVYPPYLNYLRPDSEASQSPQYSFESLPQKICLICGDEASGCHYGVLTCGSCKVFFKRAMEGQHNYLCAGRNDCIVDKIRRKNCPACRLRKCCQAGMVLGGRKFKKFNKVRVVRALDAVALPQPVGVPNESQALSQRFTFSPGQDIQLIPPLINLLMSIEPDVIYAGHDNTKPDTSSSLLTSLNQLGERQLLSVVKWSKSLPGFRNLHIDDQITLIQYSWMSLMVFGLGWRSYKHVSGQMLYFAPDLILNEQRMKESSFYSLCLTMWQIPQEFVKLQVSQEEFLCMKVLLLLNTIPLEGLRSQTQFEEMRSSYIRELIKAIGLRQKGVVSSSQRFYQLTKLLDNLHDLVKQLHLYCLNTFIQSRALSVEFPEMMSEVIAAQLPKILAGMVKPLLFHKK
Sequence of Nuclear receptor subfamily 1 group I member 2 (Homo sapiens) (O75469 whole entry, looked up): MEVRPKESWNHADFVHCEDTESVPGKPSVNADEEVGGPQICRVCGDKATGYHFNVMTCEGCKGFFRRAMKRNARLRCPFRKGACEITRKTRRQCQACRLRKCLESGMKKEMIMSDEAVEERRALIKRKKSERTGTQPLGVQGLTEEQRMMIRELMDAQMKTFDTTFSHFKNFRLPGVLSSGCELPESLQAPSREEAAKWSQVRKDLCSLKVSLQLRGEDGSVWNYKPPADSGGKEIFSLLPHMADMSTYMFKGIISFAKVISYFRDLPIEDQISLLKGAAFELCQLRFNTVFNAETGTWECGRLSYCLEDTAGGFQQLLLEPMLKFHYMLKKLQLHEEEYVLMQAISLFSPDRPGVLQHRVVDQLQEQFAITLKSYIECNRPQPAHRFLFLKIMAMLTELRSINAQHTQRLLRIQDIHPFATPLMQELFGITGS
Sequence of Thyrotropin-releasing hormone receptor (Homo sapiens) (P34981 whole entry, looked up): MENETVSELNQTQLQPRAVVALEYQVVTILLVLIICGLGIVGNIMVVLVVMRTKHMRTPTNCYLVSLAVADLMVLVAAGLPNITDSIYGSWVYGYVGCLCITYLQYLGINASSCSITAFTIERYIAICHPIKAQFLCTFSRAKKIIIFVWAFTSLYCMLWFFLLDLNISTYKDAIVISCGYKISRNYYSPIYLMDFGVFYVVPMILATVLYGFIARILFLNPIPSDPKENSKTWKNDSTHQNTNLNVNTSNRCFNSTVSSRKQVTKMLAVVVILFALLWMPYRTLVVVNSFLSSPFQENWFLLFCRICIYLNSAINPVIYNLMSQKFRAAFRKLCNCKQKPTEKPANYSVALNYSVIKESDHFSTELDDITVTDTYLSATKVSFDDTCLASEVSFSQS

C1CCNCC1
inactive: Potency [1] | Potency [2] | Potency [3] | Potency [4] | Potency [5] | Potency [6] | outcome [7] | Potency [8] | Potency [9] | Potency [10] | Potency [11] | Potency [12] | Potency [13]

CC(Cc1ccccc1)NCc1ccccc1Cl (stereo not drawn)
inactive: Potency [1] | Potency [2] | Potency [3] | Potency [4] | Potency [5] | outcome [7] | Potency [14] | outcome [15] | Potency [16] | Potency [8] | Potency [9] | Potency [10] | outcome [17] | Potency [18] | Potency [13]

CN1CC[C@]23c4c5ccc(O)c4O[C@H]2[C@@H](O)CC[C@H]3[C@H]1C5
inactive: Potency [1] | Potency [2] | Potency [3] | Potency [4] | Potency [5] | Potency [6] | outcome [7] | Potency [14] | outcome [15] | Potency [16] | Potency [8] | Potency [9] | Potency [10] | Potency [11] | Potency [12] | Potency [13]

Nc1c(Br)cc(Br)c2c1C(=O)c1ccccc1C2=O
inactive: activity change, negative = cytotoxicity [1] -8.67% [at 19 µM] | activation [2] 0.744% [at 19 µM] | activity change, negative = inhibition [3] 9.35% [at 18.9 µM] | activity change, negative = cytotoxicity [4] -0.481% [at 18.9 µM] | viability change, negative = cytotoxic [5] 4.07% [at 15.8 µM] | activity change, negative = cytotoxicity [6] 9.34% [at 15.8 µM] | activation [7] -5.21% [at 15.8 µM] | activity, negative = inhibition [14] -4.46% [at 10.5 µM] | activation [15] -0.213% [at 11.8 µM] | caspase activation [8] 0.187% [at 19 µM] | caspase-3/7 activation [10] 3.36% [at 19 µM] | activity change, negative = cytotoxicity [11] -8.94% [at 19 µM] | activation [12] 3.29% [at 19 µM] | activity, negative = inhibition [13] 1.8% [at 23.6 µM]
active: Potency [9] 14.5 µM

CCCCOC(=O)CCC(=O)OCCCC
inactive: Potency [1] | Potency [2] | Potency [3] | Potency [4] | Potency [5] | Potency [6] | outcome [7] | Potency [14] | outcome [15] | Potency [16] | Potency [8] | Potency [9] | Potency [10] | Potency [11] | Potency [13]

C[C@H]1[C@@H]2Cc3ccc(O)cc3[C@@]1(C)CCN2C
active: Potency [13] 15.2 µM
inactive: Potency [1] | Potency [2] | Potency [3] | Potency [19] | Potency [5] | Potency [6] | outcome [7] | Potency [14] | outcome [15] | Potency [8] | Potency [9] | Potency [10] | Potency [11] | Potency [12]

CNC(=O)Oc1cccc(N=CN(C)C)c1
inactive: Potency [1] | Potency [2] | Potency [3] | Potency [4] | Potency [5] | Potency [6] | outcome [7] | outcome [15] | Potency [16] | Potency [8] | Potency [10] | Potency [11] | Potency [12]
active: Potency [13] 3.99 µM
